From PubChem BioAssay (Tox21)
Values joined by “and” are separate entries in the source; they are usually repeats but may differ in a detail not shown here. Equal entries are not always repeated. Results filed as inconclusive are left out. Where a call stands in place of a potency, no number is given. More than one record can exist for a structure, and the calls need not agree. Active and inactive are the calls of the source. Unless noted, the call rests on the fitted dose curve; in most records, active means well fitted curve in the direction sought with a large enough effect in the repeat runs; inconclusive means weak or mixed curves; inactive means no such curve, though single readings can be large; an effect the other way counts as inactive or inconclusive.

Tests used:
[1] = qHTS assay for small molecule agonists of the p53 signaling pathway (AID 651631; calls by dose curve; further: nearly all actives have a fitted effect of over 15% in size)
Outline: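 Beta-lactamase reporter activity under p53 response elements was quantified in HCT-116 cells by FRET fluorescence, following 16 h incubation with test compounds at 37 °C and 2 h substrate development at room temperature.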

[2] = qHTS assay for small molecule agonists of the p53 signaling pathway - cell viability (AID 651633; calls by dose curve;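 further: p53RE-bla HCT reporter cells with a stable beta-lactamase p53 reporter; series mostly up to about 83 µM; nearly all actives have a fitted effect of over 30% in size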)
Outline: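 p53RE-bla cells were treated with compound for 16 hours at 37 C. Cytotoxicity was then measured as CellTiter-Glo luminescence after 30 min at room temperature.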

[3] = qHTS assay for small molecules that induce genotoxicity in human embryonic kidney cells expressing luciferase-tagged ATAD5 - cell viability (AID 651634; calls by dose curve; further: nearly all actives have a fitted effect of over 25% in size)
Outline: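 Cytotoxicity counter-readout: after 15.5 hr compound treatment at 37C, live-cell protease activity in ATAD5-luciferase HEK293T cells measured by CellTiter-Fluor fluorescence, 30 min development at 37C.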

[4] = qHTS assay to test for compound auto fluorescence at 590 nm (red) in HepG2 cells (AID 720674)
Outline: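 Fluorescence at 590 nm emission following 540 nm excitation was recorded from HepG2 wells one hour after compound transfer, with DMSO-only wells as vehicle and Rose Bengal sodium equivalency as the scale.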

[5] = qHTS assay to test for compound auto fluorescence at 460 nm (blue) in HEK293 cells (AID 720678)
Outline: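 Cells were seeded and left to adhere for 4-5 hr at 37C. Compounds were then pin-transferred. After an overnight incubation at 37C under 5% CO2, intrinsic fluorescence at 405/460 nm was measured and referenced to triamterene.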

[6] = qHTS assay to test for compound auto fluorescence at 590 nm (red) in HEK293 cells (AID 720679)
Outline: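 Each well held 2,000 HEK293 cells in medium containing 10% dialyzed FBS. Following 4-5 hr attachment at 37C, 23 nL test compound or DMSO was added; plates sat overnight, and red fluorescence (540/590nm) was recorded.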

[7] = qHTS assay to test for compound auto fluorescence at 535 nm (green) in HEK293 cells (AID 720680)
[8] = qHTS assay to test for compound auto fluorescence at 460 nm (blue) in HEK293 cell free culture (AID 720681)
Outline: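 Compounds were added to cell-free DMEM with 10% FBS and fluorescence read directly. The blue channel used 405 nm excitation and 460 nm emission, with triamterene as the reference fluorophore.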

[9] = qHTS assay to test for compound auto fluorescence at 535 nm (green) in HEK293 cell free culture (AID 720682)
Outline: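 Each library compound, or DMSO control, is added by pintool to medium alone, comprising DMEM and 10% FBS. Emission at 535 nm following 485 nm excitation is quantified against fluorescein.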

[10] = qHTS assay to test for compound auto fluorescence at 590 nm (red) in HEK293 cell free culture (AID 720683)
Outline: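 Cell-free wells of DMEM with 10% FBS received compound, and intrinsic fluorescence was read at excitation/emission 540/590 nm. Values expressed as equivalence to Rose Bengal sodium.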

[11] = qHTS assay to test for compound auto fluorescence at 590 nm (red) in HepG2 cell free culture (AID 720684)
Outline: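 Auto fluorescence equivalency versus Rose Bengal sodium, red channel Ex/Em 540/590 nm; compounds in cell-free MEM/10% FBS; DMSO vehicle control.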

[12] = qHTS assay to test for compound auto fluorescence at 460 nm (blue) in HepG2 cell free culture (AID 720685)
Outline: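 Cell-free plates of MEM plus 10% FBS received 23 nL compound or DMSO vehicle; blue-channel (405/460 nm) intensity scored against triamterene as reference fluorophore.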

[13] = qHTS assay to test for compound auto fluorescence at 535 nm (green) in HepG2 cell free culture (AID 720686)
[14] = qHTS assay to test for compound auto fluorescence at 460 nm (blue) in HepG2 cells (AID 720687)
Outline: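 HepG2 cells in MEM with 10% FBS, attached overnight at 37 C, were exposed to compound or DMSO for 1 hr at 37 C, 5% CO2. Blue fluorescence was read at 405/460 nm, with triamterene as reference fluorophore.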

[15] = qHTS assay for small molecules that induce genotoxicity in human embryonic kidney cells expressing luciferase-tagged ATAD5 (AID 651632); further: nearly all actives have a fitted effect of over 15% in size; further: potency means the concentration at half of the fitted maximal effect
Outline: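 A rise in luciferase signal from ATAD5-tagged HEK293T cells marks genetic stress. Cells were exposed to compounds for 16 hr at 37C, 5% CO2, then luciferase was quantified after a 30 min room-temperature incubation with Amplite.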

[16] = qHTS assay for small molecule disruptors of the mitochondrial membrane potential - cell viability (AID 720634; calls by dose curve;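 further: human HepG2 liver cancer cells; series mostly up to about 83 µM; nearly all actives have a fitted effect of over 20% in size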)
Outline: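 Cytotoxicity was quantified from ATP content by CellTiter-Glo luminescence in the same wells as the MMP dye read-out. HepG2 (2,000 cells/well) were plated overnight and exposed to compounds for 1 hr at 37 C.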

[17] = qHTS assay for small molecule disruptors of the mitochondrial membrane potential (AID 720635); further: potency means the concentration at half of the fitted maximal effect
Outline: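 HepG2 cells exposed to compound 1 hr at 37C, then Mito-MPS dye 30 min. Ratio read of aggregate (540/590 nm) versus monomer (490/535 nm) fluorescence.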

[18] = qHTS assay to test for compound auto fluorescence at 535 nm (green) in HepG2 cells (AID 720675)
[19] = target: Glucocorticoid receptor (Homo sapiens) (UniProt P04150); assay: qHTS assay to identify small molecule agonists of the glucocorticoid receptor (GR) signaling pathway (AID 720691; active means well fitted activation curve with a large enough effect in the signal ratio in the repeat runs, not every such curve was filed as active; the % refers to the signal ratio)
Outline: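 Agonist-mode qHTS in HeLa cells stably expressing a glucocorticoid-response-element beta-lactamase reporter. Fluorescence intensity read with FRET substrate (2 h, room temperature) after 18 h compound treatment at 37 C.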

[20] = target: Glucocorticoid receptor (Homo sapiens) (UniProt P04150); assay: qHTS assay to identify small molecule antagonists of the glucocorticoid receptor (GR) signaling pathway (AID 720692; active means well fitted inhibition curve with a large enough effect in the signal ratio in the repeat runs, not every such curve was filed as active; the % refers to the signal ratio)
Outline: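 Inhibition of dexamethasone-driven (5 nM final) beta-lactamase expression was measured in GRE-reporter HeLa cells over 18 h at 37C. Fluorescence was read after 2 h with the B/G FRET substrate at room temperature.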

Sequence of Glucocorticoid receptor (Homo sapiens) (P04150 whole entry, looked up): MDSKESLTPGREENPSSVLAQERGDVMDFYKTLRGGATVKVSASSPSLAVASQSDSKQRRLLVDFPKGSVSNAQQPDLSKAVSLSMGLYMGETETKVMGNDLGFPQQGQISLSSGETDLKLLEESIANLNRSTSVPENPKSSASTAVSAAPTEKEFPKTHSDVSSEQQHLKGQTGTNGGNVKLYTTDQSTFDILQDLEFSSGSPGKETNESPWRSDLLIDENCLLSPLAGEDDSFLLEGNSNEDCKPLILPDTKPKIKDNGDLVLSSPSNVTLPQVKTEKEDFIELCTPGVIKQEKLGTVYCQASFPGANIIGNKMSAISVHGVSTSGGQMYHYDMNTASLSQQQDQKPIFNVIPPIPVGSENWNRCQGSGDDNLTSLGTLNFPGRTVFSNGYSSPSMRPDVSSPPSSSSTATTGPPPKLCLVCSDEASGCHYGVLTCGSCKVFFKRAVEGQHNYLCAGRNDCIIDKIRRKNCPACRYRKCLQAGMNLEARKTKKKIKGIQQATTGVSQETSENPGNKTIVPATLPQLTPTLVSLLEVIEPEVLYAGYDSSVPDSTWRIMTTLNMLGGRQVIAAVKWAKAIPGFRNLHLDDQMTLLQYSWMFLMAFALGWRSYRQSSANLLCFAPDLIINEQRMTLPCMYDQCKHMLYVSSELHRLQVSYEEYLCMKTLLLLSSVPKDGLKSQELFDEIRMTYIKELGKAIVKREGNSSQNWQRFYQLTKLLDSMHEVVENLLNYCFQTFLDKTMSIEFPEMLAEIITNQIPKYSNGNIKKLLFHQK

| SMILES | Potency [1] | Potency [2] | Potency [3] | outcome [4] | outcome [5] | outcome [6] | outcome [7] | outcome [8] | outcome [9] | outcome [10] | outcome [11] | outcome [12] | outcome [13] | outcome [14] | Potency [15] | Potency [16] | Potency [17] | outcome [18] | outcome [19] | Potency [20] |
| --- | --- | --- | --- | --- | --- | --- | --- | --- | --- | --- | --- | --- | --- | --- | --- | --- | --- | --- | --- | --- |
| Oc1ccc(Cl)cc1 | inactive | inactive | inactive | inactive | inactive | inactive | inactive | inactive | inactive | inactive | inactive | inactive | inactive | inactive |  |  |  |  |  |  |
| O=P1(NCCCl)OCCCN1CCCl (stereo unspecified) |  |  | inactive | inactive | inactive | inactive | inactive | inactive | inactive | inactive | inactive | inactive | inactive | inactive | inactive | inactive | inactive | inactive | inactive | inactive |
| C[C@]12CC[C@H](O)CC1=CC[C@@H]1[C@@H]2CC[C@]2(C)C(=O)CC[C@@H]12 |  | inactive | inactive |  | inactive | inactive | inactive | inactive |  | inactive | inactive | inactive | inactive | inactive | inactive | inactive |  |  |  |  |
| CNc1cnn(-c2cccc(C(F)(F)F)c2)c(=O)c1Cl | inactive | inactive | inactive | inactive | inactive | inactive | inactive | inactive | inactive | inactive | inactive | inactive | inactive | inactive |  | inactive | inactive | inactive | inactive | inactive |
| Cc1cccc(N)c1 |  | inactive | inactive |  | inactive | inactive | inactive | inactive | inactive | inactive | inactive | inactive | inactive | inactive | inactive | inactive | inactive |  |  |  |
| CCCCCCCCCCCCCCCCCC(=O)O |  |  | inactive | inactive | inactive | inactive | inactive | inactive | inactive | inactive | inactive | inactive | inactive | inactive |  | inactive | inactive and 54.1 µM (active) |  |  |  |
| NNc1ccccc1 |  | inactive |  |  | inactive | inactive | inactive | inactive |  | inactive | inactive | inactive | inactive | inactive | inactive | inactive | inactive | inactive |  |  |
| ClC(Cl)c1ccccc1 |  | inactive | inactive | inactive | inactive | inactive | inactive | inactive | inactive | inactive | inactive | inactive | inactive | inactive | inactive | inactive | inactive |  | inactive |  |
| C=CC(=O)OCC(CC)CCCC (stereo unspecified) | inactive | inactive |  | inactive | inactive | inactive | inactive | inactive | inactive | inactive | inactive | inactive | inactive | inactive |  | inactive | inactive | inactive | inactive |  |
| OCCCCO | inactive | inactive | inactive | inactive | inactive | inactive | inactive | inactive |  | inactive | inactive | inactive | inactive | inactive |  | inactive | inactive | inactive | inactive |  |
| C/C=C/c1ccc2c(c1)OCO2 | inactive | inactive | inactive | inactive | inactive | inactive | inactive | inactive | inactive | inactive | inactive | inactive | inactive | inactive |  | inactive | 62.3 µM (active) |  |  |  |
| CC12CC1(C)C(=O)N(c1cc(Cl)cc(Cl)c1)C2=O (stereo unspecified) |  | inactive | inactive |  | inactive | inactive | inactive | inactive |  | inactive | inactive | inactive | inactive | inactive | inactive |  |  | inactive | inactive |  |
| C=C(C)C(=O)OCC(CC)CCCC (stereo unspecified) | inactive | inactive | inactive | inactive | inactive | inactive | inactive | inactive | inactive | inactive | inactive | inactive | inactive | inactive | inactive |  |  | inactive | inactive |  |
| CC(=O)/C=C/c1ccccc1 |  | inactive | inactive |  | inactive | inactive | inactive | inactive | inactive | inactive | inactive | inactive | inactive | inactive | inactive | inactive | inactive |  | inactive | inactive |
| Nc1ccc(N)cc1 |  | inactive | inactive | inactive | inactive | inactive | inactive | inactive |  | inactive | inactive | inactive | inactive | inactive | 29.8 µM (active) | inactive | 841 nM (active) and 5.47 µM (active) and 3.86 µM (active) |  |  |  |
| C[C@H]1C(=O)O[C@@H]2CCN3CC=C(COC(=O)[C@](C)(O)[C@]1(C)O)[C@H]23 | inactive | inactive | inactive |  | inactive | inactive | inactive | inactive |  | inactive | inactive | inactive | inactive | inactive | inactive |  |  |  | inactive | inactive |
| Oc1c(Br)cc(Br)cc1Br |  | inactive | inactive |  | inactive | inactive | inactive | inactive | inactive | inactive | inactive | inactive | inactive | inactive | inactive | inactive | 48.7 µM (active) and 54.5 µM (active) |  |  |  |
| CNC(=O)O/N=C/C(C)(C)S(C)=O (stereo unspecified) |  | inactive | inactive |  | inactive | inactive | inactive | inactive | inactive | inactive | inactive | inactive | inactive | inactive | inactive | inactive | inactive |  | inactive | inactive |
| O=C(O)c1cc(Oc2ccc(C(F)(F)F)cc2Cl)ccc1[N+](=O)[O-] |  | inactive | inactive | inactive | inactive | inactive | inactive | inactive | inactive | inactive | inactive | inactive | inactive | inactive | inactive | inactive | inactive | inactive | inactive | inactive |
| CCNc1nc(Cl)nc(NC(C)C)n1 | inactive | inactive | inactive | inactive | inactive | inactive | inactive | inactive |  | inactive | inactive | inactive | inactive | inactive | inactive |  |  | inactive | inactive | inactive |
| CN(C)NC(=O)CCC(=O)O | inactive | inactive |  |  | inactive | inactive | inactive | inactive | inactive | inactive | inactive | inactive | inactive | inactive |  | inactive | inactive | inactive |  |  |
| O=[N+]([O-])c1ccc(Cl)c(Cl)c1 |  | inactive | inactive | inactive | inactive | inactive | inactive | inactive |  | inactive | inactive | inactive | inactive | inactive | inactive | inactive | inactive | inactive | inactive |  |
| OC[C@@H](O)[C@H]1O[C@@H]2O[C@H](C(Cl)(Cl)Cl)O[C@@H]2[C@H]1O |  |  | inactive | inactive | inactive | inactive | inactive | inactive |  | inactive | inactive | inactive | inactive | inactive | inactive | inactive | inactive |  | inactive |  |
| COc1cc(-c2ccc(N)c(OC)c2)ccc1N | inactive | inactive |  |  | inactive | inactive | inactive | inactive | inactive | inactive | inactive | inactive | inactive | inactive | inactive | inactive |  |  |  |  |
| CCCOC(=O)c1ccccc1C(=O)OCCC | inactive | inactive | inactive |  | inactive | inactive | inactive | inactive | inactive | inactive | inactive | inactive | inactive | inactive | inactive | inactive |  |  |  |  |
